Assay results taken from PubChem BioAssay (EPA / NIEHS).
Values joined by “and” are separate entries in the source; they are usually repeats but may differ in a detail not shown here. Equal values may be shown once. Records with an inconclusive call do not appear. Active and inactive are the calls of the source. How the source made its calls, unless noted: active means hit-call score of the fitted dose curve at least 0.9, where 1 is the maximum; inconclusive means response in the unintended direction; inactive means score below 0.9.

What was measured:
[1] = molecular target: Estrogen receptor (Homo sapiens) (UniProt P03372); assay: OT_ERa_GFPERaERE_0120: Odyssey Thera (OT) 2-hour HeLa Transcription Induction Assay for Estrogen Receptor (AID 2283382)
In short: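 HeLa cells were dosed for 2 h, then GFP reporter induction was quantified by fluorescence microscopy with high-content image analysis. Gain of signal fitted against DMSO baseline.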

[2] = molecular target: Retinoic acid receptor RXR-alpha (Homo sapiens) (UniProt P19793); assay: OT_NURR1_NURR1RXRa_0480: Odyssey Thera (OT) 8-hour HEK293T Protein Complementation Assay for Nurr1/retinoid X receptor (RXR) (AID 2283385)
In short: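 HEK293T cells expressing Nurr1 and RXRα fused to reporter fragments (protein-fragment complementation); fluorescence measured 8 h after dosing. Gain of signal fitted relative to DMSO.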

[3] = molecular target: Peroxisome proliferator-activated receptor gamma (Homo sapiens) (UniProt P37231); assay: OT_PPARg_PPARgSRC1_0480: Odyssey Thera (OT) 8-hour Protein-Complementation Assay for Peroxisome Proliferator-activated Receptor Gamma / SRC-1 Co-activator (AID 2283387);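 further: nuclear to cytoplasmic split Venus YFP fluorescence ratio reporting PPARg SRC-1 interaction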
In short: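 Protein-fragment complementation in HEK293T: Venus YFP halves (residues 1-158, 159-239, mutated to IFP1/IFP2) fused to PPARg/SRC-1. 8 h exposure; N/C ratio at 488 nm; DMSO negative control.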

[4] = molecular target: Peroxisome proliferator-activated receptor gamma (Homo sapiens) (UniProt P37231); assay: OT_PPARg_PPARgSRC1_1440: Odyssey Thera (OT) 24-hour Protein-Complementation Assay for Peroxisome Proliferator-activated Receptor Gamma/ SRC-1 Co-activator (AID 2283388);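 further: nuclear to cytoplasmic ratio of reconstituted Venus YFP fluorescence in fixed imaged cells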
In short: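 Readout is the 488 nm N/C fluorescence ratio from fixed, Draq5-stained HEK293T cells after 24 h compound exposure. Cells carried transiently transfected PPARg and SRC-1 fused to Venus fragments, transfected 48 h before treatment.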

[5] = CEETOX_H295R_11DCORT: CeeTox H295R High-throughput Steroidogenesis Assay for 11-Deoxycortisol (11DCORT) (AID 2283432; active means hit-call score of the fitted dose curve at least 0.9, where 1 is the maximum; inactive means score below 0.9;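 on AC50: 11-deoxycortisol secreted into the medium measured by LC-MS/MS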); settings: actives raise or lower the signal
In short: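 Adrenal carcinoma line H295R, run per OECD 456 with minor changes, was forskolin-stimulated (10 uM, 48 h) before a 48 h chemical exposure at 0.1% DMSO. Secreted 11-deoxycortisol was quantified by HPLC-MS/MS.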

[6] = CEETOX_H295R_OHPREG: CeeTox H295R High-throughput Steroidogenesis Assay for OH-Pregnenolone (OHPREG) (AID 2283434; active means hit-call score of the fitted dose curve at least 0.9, where 1 is the maximum; inactive means score below 0.9); settings: actives raise or lower the signal
In short: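 Human adrenal H295R cells were prestimulated 48 h with 10 uM forskolin, then exposed 48 h to chemical in 0.1% DMSO. Medium 17alpha-hydroxypregnenolone was quantified by HPLC-MS/MS after MTBE extraction; bidirectional fitting versus DMSO baseline.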

[7] = CEETOX_H295R_OHPROG: CeeTox H295R High-throughput Steroidogenesis Assay for OH-Progesterone (OHPROG) (AID 2283435; active means hit-call score of the fitted dose curve at least 0.9, where 1 is the maximum; inactive means score below 0.9); settings: actives raise or lower the signal
In short: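 H295R adrenal cells prestimulated 48 h with 10 uM forskolin, then exposed 48 h to chemical (0.1% DMSO final). 17alpha-hydroxyprogesterone in medium quantified by HPLC-MS/MS; bidirectional fit versus DMSO, with MTT viability measured in the same wells.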

[8] = CEETOX_H295R_CORTIC: CeeTox H295R High-throughput Steroidogenesis Assay for Corticosterone (CORTIC) (AID 2283437; active means hit-call score of the fitted dose curve at least 0.9, where 1 is the maximum; inactive means score below 0.9;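 further: corticosterone secreted into medium quantified by mass spectrometry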); settings: actives raise or lower the signal
In short: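 H295R cells were prestimulated 48 h with 10 uM forskolin, then exposed 48 h to test chemical in 0.1% DMSO. Medium corticosterone was MTBE-extracted and quantified by HPLC-MS/MS; bidirectional fit versus DMSO baseline.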

[9] = CEETOX_H295R_CORTISOL: CeeTox H295R High-throughput Steroidogenesis Assay for Cortisol (AID 2283438; active means hit-call score of the fitted dose curve at least 0.9, where 1 is the maximum; inactive means score below 0.9;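 further: cortisol secreted into medium quantified by LC-MS/MS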); settings: actives raise or lower the signal
In short: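 Forskolin-primed H295R cells (10 uM, 48 h) treated 48 h with test chemical in 0.1% DMSO. Cortisol in medium quantified by MTBE extraction and HPLC-MS/MS; bidirectional fit vs DMSO, MTT viability in same wells.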

[10] = CEETOX_H295R_DOC: CeeTox H295R High-throughput Steroidogenesis Assay for DOC (AID 2283439; active means hit-call score of the fitted dose curve at least 0.9, where 1 is the maximum; inactive means score below 0.9); settings: actives raise or lower the signal
In short: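 H295R cells prestimulated 48 h with 10 uM forskolin, then exposed 48 h to test chemical (0.1% DMSO final). Medium 11-deoxycorticosterone measured by HPLC-MS/MS after MTBE extraction; bidirectional fit vs DMSO, viability checked by MTT in same wells.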

[11] = CEETOX_H295R_PROG: CeeTox H295R High-throughput Steroidogenesis Assay for Progesterone (PROG) (AID 2283442; active means hit-call score of the fitted dose curve at least 0.9, where 1 is the maximum; inactive means score below 0.9;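 on AC50: human H295R adrenal cells primed with 10 µM forskolin before dosing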); settings: actives raise or lower the signal
In short: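 Progesterone secreted by human H295R cells was measured by LC-MS/MS following 48 h chemical exposure at 0.1% DMSO, preceded by 48 h forskolin (10 uM) stimulation. Same-well MTT viability; cytotoxic concentrations diluted 10- or 100-fold and retested.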

[12] = read-out: Tumor necrosis factor receptor superfamily member 6 (Homo sapiens) (UniProt P25445); assay: LTEA_HepaRG_FAS: Life Technologies and Expression Analysis (LTEA) Assay for Fas cell surface death receptor (FAS) using HepaRG (AID 2283447; active means hit-call score of the fitted dose curve at least 0.9, where 1 is the maximum; inactive means score below 0.9); settings: mRNA level, 48 h; actives raise or lower the signal
In short: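 Differentiated human HepaRG cells, pre-cultured 48 h, were exposed in duplicate for 48 h to 8-point half-log concentrations (top 100 uM, 0.5% DMSO) in serum-free induction medium; FAS mRNA measured by qRT-PCR, normalized to ACTB/GAPDH/POLR2A, bidirectional fit versus DMSO.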

[13] = read-out: Fatty acid synthase (Homo sapiens) (UniProt P49327); assay: LTEA_HepaRG_FASN: Life Technologies and Expression Analysis (LTEA) Assay for Fatty Acid Synthase (FASN) using HepaRG (AID 2283448; active means hit-call score of the fitted dose curve at least 0.9, where 1 is the maximum; inactive means score below 0.9); settings: mRNA level, 48 h; actives raise or lower the signal
In short: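 Differentiated HepaRG cells in serum-free induction medium exposed 48 h in duplicate to eight half-log concentrations, top 100 uM, 0.5% DMSO. FASN mRNA by qRT-PCR normalised to ACTB, GAPDH, POLR2A; bidirectional fit versus DMSO.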

[14] = read-out: Cyclin D2 (CCND2), CCND2 (gene 894); assay: LTEA_HepaRG_CCND2: Life Technologies and Expression Analysis (LTEA) Assay for Cyclin D2 (CCND2) using HepaRG (AID 2283449; active means hit-call score of the fitted dose curve at least 0.9, where 1 is the maximum; inactive means score below 0.9;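 further: CCND2 transcript measured by TaqMan qRT-PCR and normalised to three housekeeping genes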); settings: mRNA level, 48 h; actives raise or lower the signal
In short: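 Differentiated human HepaRG cells were exposed for 48 h in serum-free induction medium to eight half-log concentrations topping at 100 uM (0.5% DMSO vehicle). CCND2 mRNA was quantified by TaqMan qRT-PCR, normalised to ACTB, GAPDH and POLR2A, and fitted bidirectionally against DMSO.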

[15] = read-out: Cyclin Dependent Kinase Inhibitor 1A (CDKN1A), CDKN1A (gene 1026); assay: LTEA_HepaRG_CDKN1A: Life Technologies and Expression Analysis (LTEA) Assay for Cyclin Dependent Kinase Inhibitor 1A (CDKN1A) using HepaRG (AID 2283450; active means hit-call score of the fitted dose curve at least 0.9, where 1 is the maximum; inactive means score below 0.9); settings: mRNA level, 48 h; actives raise or lower the signal
In short: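 Expression quantified by Fluidigm qRT-PCR with ACTB, GAPDH and POLR2A normalization, fitted bidirectionally against 0.5% DMSO. Cells: HepaRG, plated 48 h then treated 48 h in serum-free induction medium, top concentration 100 uM with half-log dilutions.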

[16] = molecular target: Bile acid receptor (Homo sapiens) (UniProt Q96RI1); assay: OT_FXR_FXRSRC1_0480: Odyssey Thera (OT) 8-hour HEK293T Protein-Complementation Assay for Farnesoid X receptor/SRC-1 Co-activator (AID 2283383)
In short: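 HEK293T protein-fragment complementation assay: FXR and SRC-1 coactivator are fused to reporter fragments, and their interaction restores a fluorescent reporter. Readout was taken 8 h after dosing, with gain of signal fit relative to DMSO.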

[17] = molecular target: Retinoic acid receptor RXR-alpha (Homo sapiens) (UniProt P19793); assay: OT_NURR1_NURR1RXRa_1440: Odyssey Thera (OT) 24-hour HEK293T Protein Complementation Assay for Nurr1/retinoid X receptor (RXR) (AID 2283386)
In short: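 HEK293T protein-fragment complementation of Nurr1 and RXRα fused to reporter fragments; compounds 24 h. Fluorescence gain from reconstituted reporter fitted versus DMSO.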

[18] = CEETOX_H295R_ANDR: CeeTox H295R High-throughput Steroidogenesis Assay for Androstenedione (ANDR) (AID 2283436; active means hit-call score of the fitted dose curve at least 0.9, where 1 is the maximum; inactive means score below 0.9); settings: actives raise or lower the signal
In short: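 H295R human adrenal cells (passages ≤10) were exposed to test chemicals for 48 h; androstenedione in medium was MTBE-extracted and quantified by HPLC-MS/MS against a 7-point standard curve. Bidirectional fitting used DMSO as baseline.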

[19] = CEETOX_H295R_ESTRONE: CeeTox H295R High-throughput Steroidogenesis Assay for Estrone (AID 2283441; active means hit-call score of the fitted dose curve at least 0.9, where 1 is the maximum; inactive means score below 0.9;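 further: estrone secreted into medium measured by LC-MS/MS after dansyl derivatization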); settings: actives raise or lower the signal
In short: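 H295R cells prestimulated 48 h with 10 uM forskolin, then exposed 48 h to chemicals in 0.1% DMSO final; estrone in medium extracted with MTBE, dansyl-derivatized, quantified by HPLC-MS/MS; bidirectional fitting versus DMSO, viability by MTT.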

[20] = CEETOX_H295R_ESTRADIOL: CeeTox H295R High-throughput Steroidogenesis Assay for Estradiol (AID 2283440; active means hit-call score of the fitted dose curve at least 0.9, where 1 is the maximum; inactive means score below 0.9;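 further: estradiol secreted into medium quantified by LC-MS/MS after dansyl derivatisation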); settings: actives raise or lower the signal
In short: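 Estradiol in spent medium measured by LC-MS/MS after dansyl chloride derivatisation. Forskolin-primed (10 uM, 48 h) human adrenal H295R cells received test chemical 48 h at 0.1% DMSO; concentrations lowered until MTT viability >/=70%.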

Measured: AC50

Retinoic acid receptor RXR-alpha (Homo sapiens), sequence (P19793 whole entry, looked up, the tested form may be a part): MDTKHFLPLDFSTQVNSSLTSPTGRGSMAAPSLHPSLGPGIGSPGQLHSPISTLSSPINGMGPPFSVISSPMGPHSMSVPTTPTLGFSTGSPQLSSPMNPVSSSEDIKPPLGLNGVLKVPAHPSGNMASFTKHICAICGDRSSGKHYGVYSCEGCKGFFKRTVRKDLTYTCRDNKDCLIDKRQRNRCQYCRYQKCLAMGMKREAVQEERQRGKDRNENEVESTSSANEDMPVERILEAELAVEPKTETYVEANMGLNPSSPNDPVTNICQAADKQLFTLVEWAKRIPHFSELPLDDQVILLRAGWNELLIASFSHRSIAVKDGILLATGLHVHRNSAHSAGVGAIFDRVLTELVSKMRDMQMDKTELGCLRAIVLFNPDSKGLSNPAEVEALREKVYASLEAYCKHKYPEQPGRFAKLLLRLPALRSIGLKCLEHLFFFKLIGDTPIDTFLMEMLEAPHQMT
Fatty acid synthase (Homo sapiens), sequence (P49327 whole entry, looked up): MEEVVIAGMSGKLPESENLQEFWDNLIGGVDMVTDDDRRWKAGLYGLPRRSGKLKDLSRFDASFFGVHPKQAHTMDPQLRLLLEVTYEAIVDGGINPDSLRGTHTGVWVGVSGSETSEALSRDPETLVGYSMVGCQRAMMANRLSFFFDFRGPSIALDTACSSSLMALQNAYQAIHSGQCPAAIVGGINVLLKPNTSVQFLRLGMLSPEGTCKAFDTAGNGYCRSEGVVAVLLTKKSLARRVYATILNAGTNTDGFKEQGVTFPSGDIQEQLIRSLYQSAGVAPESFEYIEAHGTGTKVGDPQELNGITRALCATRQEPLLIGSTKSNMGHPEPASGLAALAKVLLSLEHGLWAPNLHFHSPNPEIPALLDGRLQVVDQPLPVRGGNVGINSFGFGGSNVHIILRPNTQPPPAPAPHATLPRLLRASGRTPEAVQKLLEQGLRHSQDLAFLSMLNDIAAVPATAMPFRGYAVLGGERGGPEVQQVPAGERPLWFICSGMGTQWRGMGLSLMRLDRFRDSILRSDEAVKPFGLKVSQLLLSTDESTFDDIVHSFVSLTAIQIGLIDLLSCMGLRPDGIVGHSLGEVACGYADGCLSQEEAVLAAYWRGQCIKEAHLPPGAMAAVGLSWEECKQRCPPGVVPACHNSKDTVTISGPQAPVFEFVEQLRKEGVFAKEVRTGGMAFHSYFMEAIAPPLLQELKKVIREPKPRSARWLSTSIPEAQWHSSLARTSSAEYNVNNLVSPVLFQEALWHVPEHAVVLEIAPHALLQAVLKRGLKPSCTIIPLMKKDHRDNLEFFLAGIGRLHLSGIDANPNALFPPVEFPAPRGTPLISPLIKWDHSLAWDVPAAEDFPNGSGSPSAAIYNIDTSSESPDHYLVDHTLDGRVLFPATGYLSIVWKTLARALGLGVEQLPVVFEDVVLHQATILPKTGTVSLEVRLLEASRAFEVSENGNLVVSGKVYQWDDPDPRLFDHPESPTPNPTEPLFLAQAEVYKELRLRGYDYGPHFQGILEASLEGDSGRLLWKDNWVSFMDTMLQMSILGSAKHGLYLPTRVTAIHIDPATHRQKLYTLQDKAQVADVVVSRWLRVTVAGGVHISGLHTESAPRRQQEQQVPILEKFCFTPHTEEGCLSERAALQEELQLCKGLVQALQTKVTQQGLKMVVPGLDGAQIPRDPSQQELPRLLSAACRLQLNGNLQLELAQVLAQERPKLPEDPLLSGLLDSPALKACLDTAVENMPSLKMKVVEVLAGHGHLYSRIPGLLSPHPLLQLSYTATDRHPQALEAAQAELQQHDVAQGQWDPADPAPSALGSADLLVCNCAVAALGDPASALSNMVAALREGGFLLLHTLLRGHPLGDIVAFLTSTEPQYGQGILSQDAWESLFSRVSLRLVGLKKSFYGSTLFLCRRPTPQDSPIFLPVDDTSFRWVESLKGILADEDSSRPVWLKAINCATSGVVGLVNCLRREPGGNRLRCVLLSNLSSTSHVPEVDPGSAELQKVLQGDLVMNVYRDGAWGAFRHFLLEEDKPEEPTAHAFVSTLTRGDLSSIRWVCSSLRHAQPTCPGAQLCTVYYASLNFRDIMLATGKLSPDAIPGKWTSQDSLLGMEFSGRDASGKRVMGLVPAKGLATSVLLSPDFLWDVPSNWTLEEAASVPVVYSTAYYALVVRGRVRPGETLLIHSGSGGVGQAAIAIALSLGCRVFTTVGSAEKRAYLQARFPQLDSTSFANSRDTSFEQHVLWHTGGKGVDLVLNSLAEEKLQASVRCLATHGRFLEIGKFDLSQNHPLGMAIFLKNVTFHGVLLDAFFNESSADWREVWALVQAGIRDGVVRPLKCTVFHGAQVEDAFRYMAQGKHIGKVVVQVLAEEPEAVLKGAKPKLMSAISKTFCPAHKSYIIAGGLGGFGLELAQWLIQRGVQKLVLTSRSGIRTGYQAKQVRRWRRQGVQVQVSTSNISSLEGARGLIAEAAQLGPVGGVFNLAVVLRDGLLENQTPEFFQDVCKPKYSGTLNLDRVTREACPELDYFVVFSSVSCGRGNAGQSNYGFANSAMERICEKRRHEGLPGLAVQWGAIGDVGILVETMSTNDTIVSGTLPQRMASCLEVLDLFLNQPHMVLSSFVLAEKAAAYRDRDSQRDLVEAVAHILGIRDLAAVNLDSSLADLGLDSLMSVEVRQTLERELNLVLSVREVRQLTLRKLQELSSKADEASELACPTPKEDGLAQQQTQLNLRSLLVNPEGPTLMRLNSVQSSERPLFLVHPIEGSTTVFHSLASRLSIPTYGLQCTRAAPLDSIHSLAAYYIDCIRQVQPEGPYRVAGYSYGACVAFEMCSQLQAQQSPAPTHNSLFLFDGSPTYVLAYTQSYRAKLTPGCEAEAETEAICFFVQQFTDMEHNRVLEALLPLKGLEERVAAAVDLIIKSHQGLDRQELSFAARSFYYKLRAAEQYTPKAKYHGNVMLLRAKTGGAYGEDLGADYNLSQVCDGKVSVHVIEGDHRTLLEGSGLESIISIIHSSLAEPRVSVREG
Peroxisome proliferator-activated receptor gamma (Homo sapiens), sequence (P37231 whole entry, looked up, the tested form may be a part): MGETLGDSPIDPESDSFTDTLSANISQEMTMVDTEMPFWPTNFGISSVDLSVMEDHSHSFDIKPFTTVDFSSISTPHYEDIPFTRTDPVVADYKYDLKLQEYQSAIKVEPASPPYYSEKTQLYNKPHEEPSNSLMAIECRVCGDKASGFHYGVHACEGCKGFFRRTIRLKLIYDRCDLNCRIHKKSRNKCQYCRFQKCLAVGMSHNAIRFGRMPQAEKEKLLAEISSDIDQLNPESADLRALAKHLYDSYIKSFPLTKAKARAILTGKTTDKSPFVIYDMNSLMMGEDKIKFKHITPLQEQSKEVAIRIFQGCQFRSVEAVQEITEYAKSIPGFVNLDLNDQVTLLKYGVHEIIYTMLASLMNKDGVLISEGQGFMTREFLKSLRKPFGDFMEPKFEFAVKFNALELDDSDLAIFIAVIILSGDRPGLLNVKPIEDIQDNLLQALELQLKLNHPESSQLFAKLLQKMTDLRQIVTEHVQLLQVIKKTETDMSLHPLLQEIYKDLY
Bile acid receptor (Homo sapiens), sequence (Q96RI1 whole entry, looked up, the tested form may be a part): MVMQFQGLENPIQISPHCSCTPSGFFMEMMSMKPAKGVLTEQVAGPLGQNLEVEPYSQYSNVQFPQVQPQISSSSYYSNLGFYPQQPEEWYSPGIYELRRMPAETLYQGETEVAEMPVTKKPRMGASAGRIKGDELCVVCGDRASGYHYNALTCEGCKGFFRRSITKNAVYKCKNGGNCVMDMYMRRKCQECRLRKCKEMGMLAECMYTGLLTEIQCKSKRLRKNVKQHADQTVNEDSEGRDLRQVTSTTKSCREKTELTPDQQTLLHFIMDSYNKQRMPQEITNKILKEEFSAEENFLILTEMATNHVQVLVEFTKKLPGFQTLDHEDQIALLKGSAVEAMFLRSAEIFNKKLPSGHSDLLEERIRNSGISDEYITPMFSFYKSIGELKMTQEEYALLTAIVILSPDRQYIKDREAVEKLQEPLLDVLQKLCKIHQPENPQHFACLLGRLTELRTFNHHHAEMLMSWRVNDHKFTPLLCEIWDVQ
Estrogen receptor (Homo sapiens), sequence (P03372 whole entry, looked up): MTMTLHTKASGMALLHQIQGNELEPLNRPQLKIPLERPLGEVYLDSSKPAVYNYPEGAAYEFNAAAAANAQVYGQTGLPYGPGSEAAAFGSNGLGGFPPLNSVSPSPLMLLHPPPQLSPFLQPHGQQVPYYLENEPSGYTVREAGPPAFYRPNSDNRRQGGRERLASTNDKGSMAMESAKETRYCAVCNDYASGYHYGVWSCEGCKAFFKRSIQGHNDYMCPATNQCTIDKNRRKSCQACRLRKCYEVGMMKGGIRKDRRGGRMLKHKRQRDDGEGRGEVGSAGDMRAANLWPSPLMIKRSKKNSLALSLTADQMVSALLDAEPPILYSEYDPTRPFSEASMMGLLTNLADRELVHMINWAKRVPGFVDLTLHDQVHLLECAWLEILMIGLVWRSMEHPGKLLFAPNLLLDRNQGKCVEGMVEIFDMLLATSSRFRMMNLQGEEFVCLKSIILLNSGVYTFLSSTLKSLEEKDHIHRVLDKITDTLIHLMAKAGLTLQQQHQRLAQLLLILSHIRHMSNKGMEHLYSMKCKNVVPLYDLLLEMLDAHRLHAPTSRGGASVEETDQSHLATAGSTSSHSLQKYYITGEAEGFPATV

CCCCC(C#N)(Cn1cncn1)c1ccc(Cl)cc1 (stereo unspecified)
active: [5] 51 µM | [6] 7.87 µM | [7] 4.02 µM | [9] 832 nM | [10] 36.5 µM | [13] 22.1 µM | [15] 50 µM
not listed: [16] | [17] | [18] | [19] | [20]
inactive: all other assays above

CCOc1cc(C(C)(C)C)ccc1C1COC(c2c(F)cccc2F)=N1 (stereo unspecified)
inactive: [1] | [2] | [3] | [4] | [7] | [18] | [19] | [12] | [13] | [14]
active: [16] 1.27 µM | [17] 18.5 µM and 20.6 µM

CC(C)=CC1C(C(=O)OCc2coc(Cc3ccccc3)c2)C1(C)C (stereo unspecified)
active: [16] 39.6 µM | [17] 20.3 µM
inactive: [1] | [2] | [3] | [4] | [12] | [13] | [14]

COCC(=O)N(c1c(C)cccc1C)C(C)C(=O)OC (stereo unspecified)
active: [14] 81.5 nM
not listed: [5] | [8] | [9] | [10] | [18]
inactive: all other assays above

CCSC(=O)N1CCCCCC1
inactive: [1] | [17] | [3] | [4] | [6] | [7] | [20] | [19] | [11] | [12] | [13]

Cc1cc(C)nc(Nc2ccccc2)n1
inactive: [1] | [17] | [3] | [4] | [12] | [13]

CS(=O)(=O)c1ccc(C(=O)C2C(=O)CCCC2=O)c([N+](=O)[O-])c1
inactive: [1] | [16] | [2] | [3] | [4] | [12] | [13] | [14]

CCN(CC)c1nc(C)cc(OP(=S)(OC)OC)n1
active: [8] 24.7 µM | [10] 36.2 µM | [20] 1.22 µM | [19] 1.62 µM | [11] 45.8 µM | [13] 27.4 µM
not listed: [15] | [16] | [18]
inactive: all other assays above

CCC(C)n1c(=O)[nH]c(C)c(Br)c1=O (stereo unspecified)
active: [13] 14.1 µM
not listed: [1] | [5] | [8] | [9] | [10] | [15] | [18]
inactive: all other assays above
